# Assay outcomes (PubChem)
# DAX1 inh-1 – NR0B1 (DAX1) inhibition; P51843; HEK293 Gal4-DAX1 luciferase reporter, luminescence; inhibition, % at 6.75 µM; 340,000 compounds, 0.99% hits;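 active means inhibition above the mean over all tested compounds plus 3 SD, cut at about 4.2% in these data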;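 further: inhibition shows as a rise in luminescence from relieved DAX1 repression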
# Target sequence (P51843 207-470 limits assumed): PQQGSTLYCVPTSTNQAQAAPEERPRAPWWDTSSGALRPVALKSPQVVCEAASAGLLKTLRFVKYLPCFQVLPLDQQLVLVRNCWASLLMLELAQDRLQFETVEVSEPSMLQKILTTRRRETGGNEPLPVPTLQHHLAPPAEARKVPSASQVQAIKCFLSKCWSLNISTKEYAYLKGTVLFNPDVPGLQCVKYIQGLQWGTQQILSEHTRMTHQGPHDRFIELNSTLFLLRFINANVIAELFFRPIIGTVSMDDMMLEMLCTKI
# DAX1 inh-2 – DAX1 (NR0B1) inhibition, primary screen; HEK293T StAR-luciferase reporter, SF-1/DAX-1 repression relief; inhibition, % at 6.8 µM; 370,000 compounds, 1.1% hits; AID 652010;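 active means inhibition above the mean over all tested compounds plus 3 SD, cut at about 3.6% in these data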;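 further: higher inhibition means more luminescence from relief of DAX-1 repression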
# SMARCA2 activ – activators of SMARCA2 function. MG213 cells, MMTV-luciferase reporter, dexamethasone, overnight. activation, % at 9.1 µM. 370,000 compounds, 1% hits. AID 652017; in the data active means activation above about 7.8%
# ssDAF-12 act – activates DAF-12 receptor from parasite S. stercoralis | AID 652126 | HEK293 ssDAF-12/GRIP1 lit1-tk-luc reporter, luminescence; % of 3 µM dafachronic acid response | activation, % at 6.8 µM | 370,000 compounds, 1% hits;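 active means activation above the mean over all tested compounds plus 3 SD, cut at about 0.9% in these data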
# hcDAF-12 act – activators of H. contortus DAF-12 nuclear receptor. HEK293 hcDAF-12 lit1-tk-luc reporter, luminescence; 0% DMSO, 100% Δ7-dafachronic acid. activation, % at 6.8 µM. 370,000 compounds, 1.4% hits. AID 652067;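 active means activation above the mean of all tested compounds plus 3 SD, cut at about 5.5% in these data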
# hgDAF12 agonist – agonists of H. glycines DAF-12 nuclear receptor; HEK293 GAL4-hgDAF12 UAS-luciferase reporter, agonist luminescence; normalized to butyrate control; activation, % at 6.8 µM; 370,000 compounds, 1.8% hits;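 active means activation above a cutoff set at the mean of all screened compounds plus 3 SD, cut at about 10% in these data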
# SMARCA2 act conf – confirmation of SMARCA2 (BRM) function activators | shares compounds with SMARCA2 activ | activation, % at 9.1 µM | 3,500 compounds, 30% hits | MG213 cells, MMTV-luciferase with dexamethasone, luminescence, overnight; MG213 cells expressing E1A, Rb sequestered; DMSO wells 0%, reference activator 100%;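 active means activation above its plate's cutoff, the mean activation of tested wells plus 3 SD, cut at about 7.9% in these data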
# GAL4-VP16 Luc – activates GAL4-VP16 luciferase, flagging SMARCA2 activator hits; HEK293 GAL4-VP16 pG5luc reporter, luciferase luminescence; scaled: DMSO wells 0%, SAHA wells 100%; shares compounds with SMARCA2 activ; activation, % at 9.1 µM; 3,500 compounds, 41% hits;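 active means activation above the solvent-only control well mean plus 3 SD, averaged across control plates, cut at about 5.2% in these data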
# A number is an active result; . = inactive; / = not tested or not shown. Hits are enriched below; roughly 4.8% of the tested compounds scored in any of these assays.
SMILES,DAX1 inh-1,DAX1 inh-2,SMARCA2 activ,ssDAF-12 act,hcDAF-12 act,hgDAF12 agonist,SMARCA2 act conf,GAL4-VP16 Luc
C[C@H]1C2CC(OC(=O)NCc3ccc(Cl)cc3)C(C2)[C@H]2CCCCN21 (some centres not stated),/,.,.,.,.,.,/,/
CN1CCCN(S(=O)(=O)c2ccc3c(c2)CCC(=O)N3)CC1,/,.,.,.,.,.,/,/
COC(=O)N/N=C(\C)c1ccccc1Br,.,.,8.0,.,.,.,9.1,.
CCc1ccc(NC(=O)CCCn2nc(CC)n3c(cc4occc43)c2=O)cc1,.,.,9.6,.,.,.,.,.
Cn1c(N)c(C(=O)COC(=O)c2cc(S(=O)(=O)N3CCOCC3)ccc2F)c(=O)n(C)c1=O,.,.,37,.,.,.,9.9,.
COc1cc(/C=N/N(c2ccccc2)c2ccccc2)ccc1O,.,.,.,.,.,.,/,/
COc1cccc(C(=O)Nc2cccc(-c3ccc(N4CCOCC4)nn3)c2)c1OC,.,.,12,.,.,.,11,15
COc1ccc(-c2nnc(N)s2)cc1,.,.,.,.,.,.,/,/
CCCN1CCN(CCCNC(=O)c2ccc3c(=O)n(CCc4ccccc4)c(=O)[nH]c3c2)CC1,.,.,.,.,.,.,/,/
COC(=O)C(Cc1ccc(O)cc1)NS(=O)(=O)Cc1ccccc1 (configuration not stated),/,.,.,.,.,.,/,/
CC1CC(NC(=O)/C=C/C(=O)O)CC(C)(C)C1 (configuration not stated),.,.,10,.,.,.,.,.
COc1ccc(/C(N)=N/OC(=O)c2ccco2)cc1,.,3.9,8.6,.,.,11,.,13
CCOC(=O)c1c(C)[nH]c(C)c1S(=O)(=O)NCCc1ccc(SC)cc1,.,.,11.8,.,.,.,.,.
CN(CC(=O)Nc1ccccc1Cl)C(=O)COC(=O)c1nc(Cl)c(Cl)c(Cl)c1Cl,.,.,22,.,.,.,8.2,.
COc1ccc(C(=O)Nc2cnccn2)cc1[N+](=O)[O-],.,.,.,.,.,.,/,/
COc1ccccc1-c1nnc(Nc2nc3c(OC)cccc3s2)o1,.,.,15,.,.,.,.,24
CCn1c(SCC(=O)NN=Cc2ccc(C(=O)O)cc2)nc2ccccc21,/,.,.,.,.,.,/,/
O=C(CSc1nnc(-c2ccccc2)n1-c1ccccc1)Nc1ccc(Oc2ccccc2)cc1,/,.,.,.,.,.,/,/
O=C(NCC1COc2ccccc2O1)c1ccc(NC(=O)c2c(Cl)cccc2Cl)cc1 (configuration not stated),/,.,.,.,.,.,/,/
O=C(NC1CCCCN(Cc2ccc(Cl)cc2)C1=O)c1ccc(Cl)cc1Cl (configuration not stated),/,.,.,.,.,.,/,/
O=C(CNC(=O)c1ccccc1Br)N/N=C/c1cc(Br)ccc1O,.,.,.,.,.,.,/,/
Cc1occc1C(=O)N/N=C/C=C\c1ccccc1[N+](=O)[O-],/,.,8.9,.,.,.,.,.
CCN(C(=O)CN1C(=O)NC(c2ccccc2)(c2ccccc2)C1=O)c1ccccc1,.,.,.,.,.,.,/,/
CCc1ccc(C2c3[nH]c4ccccc4c3CCN2C(=O)c2cc[n+]([O-])cc2)cc1 (configuration not stated),.,.,.,.,.,.,/,/
O=C(C[n+]1cccc2ccccc21)c1ccc(Cl)cc1,.,.,.,.,.,.,/,/
CCCCCCC(=O)N1CCCC(c2nc(-c3cccc(OC)c3)no2)C1 (configuration not stated),.,.,.,.,.,.,/,/
COC(=O)C1=C(C)NC(C)=C(C(=O)OC)C(N2C(=O)CCC2=O)C1 (configuration not stated),/,.,.,.,.,.,/,/
